Reference: PubChem BioAssay AID2380 (Sanford-Burnham Center for Chemical Genomics, 2010)
The campaign covered roughly 330,000 compounds. About 960 (0.29%) were called active.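 The calls were made as follows: active = compounds whose signal lies at least 3.5 SD above the mean of all wells on their plate; inactive = the rest.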 The list comes from a sample in which actives are over-represented; it also holds similar structures and randomly drawn compounds.

Test: inducers of MIN6 beta-cell proliferation, primary screen, ATP luminescence, uHTS (AID 2380);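 also: 0% = DMSO-treated cells in low-serum medium and 100% = 10% serum control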
Conditions: MIN6 cells proliferation, ATPlite luminescence, 48 h; at 10 µM; stronger effect = higher value; 100% = growth in 10% serum; cells starved in 0.2% serum

| Compound | proliferation |
| --- | --- |
| COc1ccccc1OCc1ccc(C(=O)N2CCN(C)CC2)o1 | 7.74% (active) |
| Cc1cc(C(=O)NNC(=S)Nc2ccccc2C)cs1 | 0% (inactive) |
| CCOc1ccccc1NC(=O)Nc1cc(OC)ccc1OC | 7.28% (active) |
| CCn1c(SCC(=O)N/N=C/C=C/c2ccccc2[N+](=O)[O-])nnc1-c1ccccc1 | -1.08% (inactive) |
| CC(C)(C)N(CC#CCC(O)(c1ccccc1)C1CCCC1)CCO (stereo unspecified) | 2.2% (inactive) |
| Cc1cccc(NS(=O)(=O)c2cccc(C(=O)NNC(=O)c3ccccc3O)c2)c1 | 1.68% (inactive) |
| O=C(O)CC(SCC(=O)Nc1ccc(Br)cc1)C(=O)O (stereo unspecified) | -0.34% (inactive) |
| O=C(NNC(=O)C(O)c1ccccc1)NC1CCCCC1 (stereo unspecified) | -1.83% (inactive) |
| CCCC(NCC(=O)Nc1ccccc1C(=O)NC1CC1)c1ccccc1 (stereo unspecified) | -0.98% (inactive) |
| Cc1cc(Cl)ccc1NNC(=O)c1snnc1C | -4.18% (inactive) |
| CN(Cc1ccc(F)cc1Cl)S(=O)(=O)c1cccs1 | 5.5% (active) |
| O=C(CSc1nc2ccccc2[nH]1)N/N=C/C=C\c1ccccc1[N+](=O)[O-] | 6.1% (active) |
| CCCCn1c(N)c(N(CC)C(=O)c2ccc(N(C)S(=O)(=O)c3ccc(C)cc3)cc2)c(=O)[nH]c1=O | -0.39% (inactive) |
| O=S(=O)(NCCOc1cccc2cccnc12)c1ccc(F)cc1 | 5.56% (active) |
| Cc1ccc(NC(=O)c2cccs2)cc1S(=O)(=O)N(C)C | 0.43% (inactive) |
| CN(Cc1ccc2nsnc2c1)Cc1nc(Cc2cccc(F)c2)no1 | -1.6% (inactive) |
| CCOc1ccc(-n2c(SCC(=O)Nc3cc(C(=O)O)ccc3Cl)nc3ccccc3c2=O)cc1 | -1.58% (inactive) |
| COC(=O)c1ccc(C(NC(=O)OCc2ccccc2)/C(C)=C/[C@@H](C)C(=O)NCc2ccc(OC)c(OC)c2)cc1 (stereo partly specified) | -1.99% (inactive) |
| O=C(Cc1c(F)cccc1Cl)N1CCN(C(=O)c2ccco2)CC1 | -0.41% (inactive) |
| COC(=O)COc1ccc(S(=O)(=O)N2CCOCC2)cc1 | -2.03% (inactive) |
| CCC1(C)Cc2c(sc3nnn(CC(=O)Nc4ccc(Cl)cc4)c(=O)c23)CO1 (stereo unspecified) | -4.3% (inactive) |
| CN1CCN(C2Cc3ccc(Cl)cc3Sc3ccc(F)cc32)CC1 (stereo unspecified) | -4.32% (inactive) |
| COc1ccc(-c2nnn(Cc3nc(N)nc(N4CCCCC4)n3)n2)cc1 | 8.76% (active) |
| O=S(=O)(NCc1ccccn1)c1ccc(F)cc1 | 0.39% (inactive) |

| Compound | proliferation |
| --- | --- |
| COc1ccc(C(=O)CCC(=O)Nc2ccc(Cl)cc2)cc1 | -2.97% (inactive) |
| Cn1cc(-c2ccccc2)cc(C#N)c1=O | -2.8% (inactive) |
| CCCN1C(=O)C(Cc2nc3ccccc3c(=O)n2-c2ccccc2)c2cc(C)ccc21 (stereo unspecified) | -2.19% (inactive) |
| CC(=O)c1ccc(S(=O)(=O)NCc2nnnn2-c2ccccc2)cc1 | 11.8% (active) |
| O=[N+]([O-])c1ccc2c(c1)C(N1CCOCC1)/C(=C/C1(O)CCCCC1)O2 (stereo unspecified) | -1.4% (inactive) |
| O=S(=O)(NCc1ccc(Cl)cc1Cl)c1cccs1 | -2.31% (inactive) |
| Cc1cc(NC(=O)c2ccco2)c(=O)n(Cc2c(F)cccc2Cl)c1 | 6.29% (active) |
| COc1ccc2c(c1)C(=C(C#N)C#N)C(=O)N2CCc1ccccc1 | -3.84% (inactive) |
| COc1ccc(-n2nnnc2SCc2nc(N)nc(N3CCOCC3)n2)cc1 | -2.85% (inactive) |
| CCOc1ccc(NC(=O)Nc2cc(C)ccc2OC)cc1 | -2.89% (inactive) |
| COc1ccc(N(CC(=O)Nc2cc(OC)ccc2OC)S(=O)(=O)c2c(C)noc2C)cc1 | -0.48% (inactive) |
| CC(C)CNC(=O)C1CCCN(S(=O)(=O)c2ccc(-n3cnnn3)cc2)C1 (stereo unspecified) | 1.81% (inactive) |
| O=C(NC(=S)Nc1cccc2c(O)cccc12)c1cccc(Br)c1 | -7.11% (inactive) |
| COCCCNC(=O)Cn1c(=O)n(Cc2ccccc2Cl)c(=O)c2cc(OC)c(OC)cc21 | -2.84% (inactive) |
| CC(C)C(=O)Nc1c2c(nn1-c1ccccc1)CSC2 | 0.9% (inactive) |
| Cc1nn(CC(=O)Nc2ccc(N(C)C)cc2)c(C)c1[N+](=O)[O-] | 3.2% (inactive) |
| COc1ccc(-n2nnnc2CNC(=O)c2ccc3ccccc3c2)cc1 | -1.98% (inactive) |
| CCOC(=O)N1CCN(C(=O)c2ccc3c(=O)n(CCc4ccc(OC)c(OC)c4)c(=O)[nH]c3c2)CC1 | 2.68% (inactive) |
| COc1ccc(/C=C2\CCCC3C2=NN(C(=O)c2scnc2C)C3c2ccc(OC)cc2)cc1 (stereo unspecified) | -5.85% (inactive) |
| COc1ccc(/C=N/NC(=O)C2CC2)c(OC)c1OC | 0.51% (inactive) |
| COc1cccc(NC(=O)C2CCCN(c3ncnc4c3nc3n4CCCCC3)C2)c1 (stereo unspecified) | 5.62% (inactive) |
| CN(CC(=O)Nc1c(Cl)cccc1Cl)C(=O)CC1OC(=O)c2ccccc21 (stereo unspecified) | -1.95% (inactive) |
| Cc1ccc(OCC(=O)Nc2ccc(NC(=O)c3cccs3)cc2)c(C)c1 | 0% (inactive) |
| COc1ccc(CCn2c(=N)c(C(=O)NCc3ccco3)cc3c(=O)n4cccc(C)c4nc32)cc1 | 10.3% (active) |

| Compound | proliferation |
| --- | --- |
| Cc1ccc2c(c1)N(C(=O)CCC(=O)NCc1cccnc1)CCO2 | 1.08% (inactive) |
| Cn1cc(CN2CCC(C(O)CCc3ccccc3)CC2)c(-c2ccccc2F)n1 (stereo unspecified) | 11.8% (active) |
| COc1ccc(CCn2c(=N)c(C(=O)NCC3CCCO3)cc3c(=O)n4cccc(C)c4nc32)cc1OC (stereo unspecified) | -3.69% (inactive) |
| CN(C(=O)CSc1nnc(-c2n[nH]c3ccccc23)o1)c1ccccc1 | 0.29% (inactive) |
| N#CCc1ccc(NC(=O)c2ccccc2C(=O)Nc2ccc(CC#N)cc2)cc1 | -4.24% (inactive) |
| O=C(Nc1ccc(F)cc1)C1CCCN(S(=O)(=O)c2ccc(-n3cnnn3)cc2)C1 (stereo unspecified) | 0% (active) |
| Cc1cccn2c(=O)c3cc(C(=O)NCCN4CCOCC4)c(=N)n(Cc4cccnc4)c3nc12 | -6.51% (inactive) |
| COc1ccccc1OCc1ccc(C(=O)NC(C)c2ccccc2)o1 (stereo unspecified) | 0.18% (inactive) |
| C/C(=N/Nc1ccc(Cl)cc1)c1cnnc(-c2ccccc2)n1 | -3.11% (inactive) |
| COc1ccc(OC)c(NC(=O)CC(Cc2ccccc2OC)C(=O)O)c1 (stereo unspecified) | -2.33% (inactive) |
| CN(C)c1nc(N)nc(Cn2nnc(-c3ccc(C(F)(F)F)cc3)n2)n1 | 1.04% (inactive) |
| O=C(/C=C/Nc1ccccc1)c1cnc(-c2ccccc2)s1 | -1.21% (inactive) |
| CC(=O)c1cnc(-c2ccccc2)s1 | 8.82% (active) |
| O=C(c1ccco1)N1CCN(C(=O)c2ccc(COc3ccc(F)cc3)o2)CC1 | 6.29% (inactive) |
| CC(=O)c1cccc(NC(=O)COc2ccc(S(=O)(=O)N3CCOCC3)cc2)c1 | 10.6% (active) |
| COc1ccccc1C(=O)N1CCN=C1SCc1cccnc1 | 0.39% (inactive) |
| CC[C@@H]1Cc2cc(O)ccc2C2=C1c1ccc(O)cc1C[C@H]2CC | -8.09% (inactive) |
| CC(C)(C)N(Cc1ccccc1)C(=O)c1ccncc1 | -4.48% (inactive) |
| COC(=O)Nc1sc2nc(C)cc(C)c2c1-n1cccc1 | 8.22% (active) |
| O=C(Nc1ccccc1N1CCCC1)c1ccc2ccccc2c1 | -2.88% (inactive) |
| COc1cc(/C=C/CO)cc(OC)c1O[C@@H]1O[C@H](CO)[C@@H](O)[C@H](O)[C@H]1O | -0.51% (inactive) |
| CC1Cn2c(nnc2-c2cccs2)S1 (stereo unspecified) | -1.85% (inactive) |
| Fc1ccc(CNCc2ccc(Br)cc2)cc1 | 5.1% (active) |
| CN(CC(=O)Nc1c(Cl)cccc1Cl)C(=O)c1ccncc1 | -1.79% (inactive) |

| Compound | proliferation |
| --- | --- |
| Cc1ccc(S(=O)(=O)N2CCN(C(=O)c3ccccc3-c3nc4ccccc4s3)CC2)c(C)c1 | -1.73% (inactive) |
| COc1ccc(N(CC(=O)Nc2cc(OC)cc(OC)c2)S(=O)(=O)c2c(C)n[nH]c2C)cc1 | -2.27% (inactive) |
| O=S(=O)(Cc1nnnn1-c1ccccc1)c1ccccc1 | -0.06% (inactive) |
| CC1(C)Cc2c(sc(NC(=O)C(=O)NCC3CCCO3)c2C(=O)O)CO1 (stereo unspecified) | -1.4% (inactive) |
| CC(C)Cc1oc(C(=O)O)cc1CN | -3.33% (inactive) |
| CCCCNC(=O)OCCSCCS(=O)(=O)c1ccc(Cl)cc1 | -0.91% (inactive) |
| CC/C(=N/Nc1ccccc1)c1cnnc(SC)n1 | 8.26% (active) |
| O=C1CCN(Cc2ccccc2)CCN1[C@H](CSc1ccccc1)c1ccccc1 | 2.8% (inactive) |
| COc1ccc(CCC(=O)c2ccc(OC)cc2)cc1 | 5.33% (active) |
| O=C(c1ccc2c(c1)C(=O)N(c1ccc(Cl)cc1)C2=O)N1CCN(c2ccccn2)CC1 | 2.75% (inactive) |
| O=C(NCCCN1CCCCC1)C1CCCN(c2ncnc3c2nc2n3CCCCC2)C1 (stereo unspecified) | -1.13% (inactive) |
| C/C(=N\NC(=O)c1ccccc1C)c1ccc(N2CCOCC2)cc1 | 5.16% (active) |
| COC(=O)c1cc(C(=O)NC(C)C2CC3CCC2C3)cc([N+](=O)[O-])c1 (stereo unspecified) | 0% (inactive) |
| CCCOC1CCCN(Cc2cn(C)nc2-c2ccccc2F)C1 (stereo unspecified) | 1.33% (inactive) |
| COc1ccc(NS(=O)(=O)c2ccc(N3CCOCC3)c(NC(=O)c3ccccc3Br)c2)cc1 | 5.36% (inactive) |
| OCc1ccc(-c2ccccc2)c(-c2ccccc2)c1 | -3.43% (inactive) |
| CC(C)c1nnc(NC(=O)COC(=O)/C=C/c2ccc([N+](=O)[O-])cc2)s1 | 0.53% (inactive) |
| Cc1ccc(C(=O)Nc2ccc(NC(=O)c3cccs3)cc2)c(C)c1 | 0% (active) |
| CCC1(CC)NC(=O)N(CC(=O)OCC(=O)Nc2ccc(C(F)(F)F)cc2)C1=O | -0.99% (inactive) |
| CC1CCN(C(=O)CCc2nnc3ccc(NCc4ccco4)nn23)CC1 | -1.78% (inactive) |
| O=C(C1CCN(C2CCN(Cc3cccc4c3OCO4)CC2)CC1)N1CCOCC1 | 1.29% (inactive) |
| Cc1cc(=O)oc2cc(OCC3CC(c4ccccc4Cl)=NO3)ccc12 (stereo unspecified) | -5.28% (inactive) |
| CC(NC(=O)c1ccco1)c1ccc2c(c1)OCO2 (stereo unspecified) | -0.03% (inactive) |
| N#Cc1cccc(CN2CCC(=O)N(CCO)CC2)c1 | -4.43% (inactive) |
